The results in this text go back to the supplement of paper PMC10338343.

± gives the standard deviation.

For this test, the system named is MILI (PIWIL2) piRISC loaded with piRNA #1 (26 nt). The test is described as follows: pre-steady-state target cleavage rate (min^-1); guide: piRNA #1 5'p-UGAGGUAGUAGGUUGUAUAGUAUCCA; MIWI and MILI are mouse PIWI proteins and EfPiwi is from a freshwater sponge; tags in brackets are library labels; higher = faster piRNA-guided slicing of the target. The settings on record: auxiliary factor: 500 nM mouse GTSF1. The gist of the method:
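Cleave-'n-Seq: a transcribed, DNA-blocked target RNA library (0.1 nM) was mixed with 1 nM active affinity-purified piRISC carrying one synthetic guide, with or without 500 nM GTSF1 partner protein, in HEPES–potassium acetate buffer at 33 °C for 0–8 or 0–960 min. Uncleaved targets were sequenced and normalised to depth and to weakly complementary targets. Three trials were pooled, and k3 was capped at 0.0001 min^-1. The pre-steady-state cleavage rate came from a burst-and-steady-state fit.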
Regarding GGAGACCUAUGAAUACUACCUACUACCACA, the “pre-steady-state target cleavage rate” value stood at 0.00343 ± 0.0025. As for GGAGACCUAUGUAUACUACCUACAACCUCA, the figure is 0.0574 ± 0.0091. Regarding GGAGACCUAUGUAUACUACCUACUACGUCA, the “pre-steady-state target cleavage rate” value was 0.0155 ± 0.0032. As to GGAGACCUAUGAAUACAUCCUACUUCCUCA, the “pre-steady-state target cleavage rate” value was determined as 0.00892 ± 0.0025. As for GGAGACCAUUCUAUACAACCAACUACCUCA, the figure is 0.0079 ± 0.0026; as for GGAGACCUAUGAUAUGUACCUACUACCUGCA, < 0.0001; as for GGAGACCUAUCUAUACUACCUACUACCUGA, 0.0569 ± 0.013.

GGAGACCUAUCUAUACAACGUUCUACCUCA: the “pre-steady-state target cleavage rate” value came out at 0.00394 ± 0.0033.

Turning to GGAGACCUAUGUAUACAACCUAAUACCUCA, the “pre-steady-state target cleavage rate” value came out at 0.0196 ± 0.0049.

Take GGAGACCUAACCAUACAACCUACUACCUCA: the “pre-steady-state target cleavage rate” value was determined as 0.12 ± 0.072. As to GGAGACCUAUGAUAACAAGCUAGUACCUCA, the “pre-steady-state target cleavage rate” value came out at 0.00508 ± 0.0032. Take GGAGUGGAAACUAAACAACCUACUACCUCA: the “pre-steady-state target cleavage rate” value amounted to 0.201 ± 0.02. The figure for GGAGACCUUACUAUACAUCCUUCUACCUCA is 0.0405 ± 0.0086; for GGAGACCUUACUAUAGAACCUACUAGCUCA it is 0.00445 ± 0.0038. As for GGAGACCUAUGAUAACAAGCUACAACCUCA, the figure is 0.0095 ± 0.0029; as for GGAGACCUAUGAUAUCAACCUAGCUACCUCA, 0.00339 ± 0.0024. GGAGACCUAUGAAGACAACCUACUACCUCA: the “pre-steady-state target cleavage rate” value is 0.00824 ± 0.0032. As for GGAGUGGAUCACUAUACAACCUACUACCUCA, the figure is 0.0867 ± 0.025. As for GGAGAGGAUACUAUUGAACCUACUACCUCA, the figure is 0.124 ± 0.011; as for GGAGACCUAUGUAUACAACCUACUAGCUCA, 0.0155 ± 0.0035; as for GGAGACCUAUGACUACAACCUACUACCUCA, 0.00416 ± 0.0019.

Regarding GGAGACCUAUGAUAUCAUGCUACUACCUCA, the “pre-steady-state target cleavage rate” value was < 0.0001. Turning to GGAGACCUAACUAUACUACCUACUACCUGA, the “pre-steady-state target cleavage rate” value was determined as 0.0917 ± 0.025. As for GGAGACCUAUCUAUACAACCUAGAUCCUCA, the figure is 0.0047 ± 0.0021.
